Assay results from PubChem BioAssay AID504766 (The Scripps Research Institute Molecular Screening Center, 2011).
Hit rate of the full screen: of about 340,000 compounds, about 3,400 (1%) were called active. The full list was thinned out, with actives kept by preference. Unmarked numbers belong to inactive results.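 The calls were made as follows: active = inhibition above the mean over all tested compounds plus 3 SD (cut at about 4.2% in these data); inactive = the rest.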

Each compound was assayed against Nuclear receptor subfamily 0 group B member 1 (Homo sapiens) (UniProt P51843) (assay: DAX1 (NR0B1) inhibitors, primary screen, cell-based, HEK293, Gal4-DAX1, luciferase luminescence (AID 504766;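 also: 0% = DAX1-transfected cells with DMSO and 100% = empty-vector control cells with DMSO; inhibition shows as a rise in luminescence from relieved DAX1 repression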)). Conditions: HEK293 Gal4-DAX1 luciferase reporter, at 6.75 µM, stronger effect = higher value.
Nuclear receptor subfamily 0 group B member 1 (Homo sapiens), sequence (P51843 207-470 limits assumed): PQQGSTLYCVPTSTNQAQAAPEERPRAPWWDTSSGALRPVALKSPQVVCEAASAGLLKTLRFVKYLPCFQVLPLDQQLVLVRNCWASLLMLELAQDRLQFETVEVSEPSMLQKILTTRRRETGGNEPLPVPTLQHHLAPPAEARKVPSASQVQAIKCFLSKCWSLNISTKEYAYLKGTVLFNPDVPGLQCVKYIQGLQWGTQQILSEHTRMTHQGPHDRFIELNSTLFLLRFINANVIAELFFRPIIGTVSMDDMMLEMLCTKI
Compound `C[C@H](CO)N1C[C@H](C)[C@@H](CN(C)C(=O)C2CCCCC2)OCc2cnnn2CCCC1=O` has an inhibition of 0.86%. Compound `CCN(CC)C(=O)C1=C(C)N(Cc2ccc(OC)cc2)C(=O)C(CC(=O)NCCCCc2ccccc2)C1` (centres undefined) has an inhibition of -0.34%. In the case of `O=C(NCc1ccc(F)cc1)C1CCC(CNc2c(N3CCOCC3)c(=O)c2=O)CC1` (centres undefined), the inhibition is reported as 5.78% (active). With `NC(=O)C1(Nc2ccccc2Cl)CCCC1` the inhibition was 4.62% (active). `O=C(NCCCn1ccnc1)c1cc(-c2ccccc2)on1` was tested, and the inhibition was 4.72% (active). Compound `CCOC(=O)C(=Cc1ccccc1)C(=O)c1ccccc1` has an inhibition of -1.17%. `Cc1cc(Cl)ccc1C(=O)C1CCCN(C(=O)c2ccc3c(c2)OCO3)C1` (centres undefined) showed an inhibition of 0.21%. `Cn1c(COc2ccc(Cl)cc2)nc2ccccc2c1=O` showed an inhibition of 0.73%. In the case of `Cc1cccc(/C(N)=N/OC(=O)c2ccccc2Cl)c1`, the inhibition is reported as 4.97% (active). `COc1ccc(C(CNC(=O)CSc2ccccc2)N2CCOCC2)cc1` (centres undefined) was tested, and the inhibition was 1.43%. With `COc1ccc(-n2nc(C(=O)NCC(=O)N3CCCCCC3)c3ccccc3c2=O)cc1Cl` the inhibition was -1.56%. `O=C(COC(=O)c1ccc(S(=O)(=O)Nc2ccccc2)cc1)NCC1CCCO1` (centres undefined) gave an inhibition of -0.38%. For `Cc1ccccc1-c1ccc2c(c1)O[C@@H](CN(C)Cc1ccc(C(=O)O)cc1)[C@@H](C)CN([C@H](C)CO)S2(=O)=O`, the inhibition was -0.49%. With `COc1ccc(Cn2c(=S)[nH]c3cc(C(=O)N4CCCCC4)ccc3c2=O)cc1` the inhibition was -0.61%. `C[C@@H]1CN([C@H](C)CO)C(=O)c2cc(Br)cnc2O[C@@H]1CN(C)Cc1cncnc1` was tested, and the inhibition was 0%. Work on `CC(=O)Nc1c(-c2ccc(C)cc2)nc2ccc(Cl)cn12` yielded an inhibition of 0.08%. Work on `N#CC1=C(N)Oc2cc(N)ccc2C1c1ccccc1` (centres undefined) yielded an inhibition of 0.38%. `Cc1ccc(CSc2nsc(C)c2C#N)cc1` was tested, and the inhibition was 4.45% (active). For `CC(C)C(=O)N1c2ccccc2NC2=C(C(=O)CCC2)C1c1ccc(N(C)C)cc1` (centres undefined), the inhibition was 4.33% (active). In the case of `COc1ccc(/C=C2\SC(=S)N(CCC(=O)N3CCOCC3)C2=O)cc1OC`, the inhibition is reported as -0.88%. `Cn1nnc(NC(=S)NC(=O)c2ccccc2)n1` was tested, and the inhibition was 0.45%. Compound `COC(=O)/C=C/C(=O)NCc1ccco1` has an inhibition of 1.74%. `C[C@@H]1CN([C@@H](C)CO)C(=O)c2cc(Br)cnc2O[C@H]1CN(C)Cc1ccc(-c2ccccc2)cc1` was tested, and the inhibition was 0%. `Cc1ccc(C(=O)O/N=C(\N)c2ccccn2)cc1Cl` was tested, and the inhibition was -3.11%. With `COc1ccc(NC(=O)C2COc3ccccc3O2)cc1` (centres undefined) the inhibition was 5.29% (active). In the case of `Cc1cccc(S(=O)(=O)N(C)C[C@H]2OCc3cnnn3CCCC(=O)N([C@@H](C)CO)C[C@H]2C)c1`, the inhibition is reported as 2.68%. In the case of `Cc1ccc2cccc([N+](=O)[O-])c2n1`, the inhibition is reported as 0.58%. For `CNC(=O)c1ccc(CN(C)C(=O)c2cc(C3CC3)nc3c2cnn3C(C)C)cc1`, the inhibition was 0.25%. Compound `O=C(COC(=O)c1cncc(Br)c1)Nc1ccc(S(=O)(=O)N2CCOCC2)cc1` has an inhibition of 1.32%. With `Cc1ccc(CN(C)C[C@@H]2OCc3cnnn3CCCC(=O)N([C@@H](C)CO)C[C@H]2C)cc1` the inhibition was 0.34%. `COc1ccc(NC(=O)N(C)C[C@@H]2OCc3cn(nn3)CCCC(=O)N([C@H](C)CO)C[C@H]2C)c(OC)c1` gave an inhibition of -0.22%. With `CCCCN(C(=O)CSCc1ccc(C)cc1)c1c(N)n(Cc2ccccc2)c(=O)[nH]c1=O` the inhibition was 0.19%. With `O=C(c1ncn2c1c(=O)[nH]c1ccccc12)N1CCc2ccccc2C1` the inhibition was -0.1%. With `COc1ccc(C(=O)Nc2cccc(NC(=O)c3ccc(OC)cc3OC)n2)c(OC)c1` the inhibition was -0.74%. `Cc1cc(OCc2cc(C(=O)NCc3cc(C(C)C)no3)no2)cc(C)c1Cl` was tested, and the inhibition was 7.06% (active). Compound `C[C@H]1CN([C@@H](C)CO)C(=O)CCCn2cc(nn2)CO[C@@H]1CN(C)S(=O)(=O)c1cccc(C#N)c1` has an inhibition of -0.32%. With `O=C(O)C1CCCN1c1nc(Cl)ccc1[N+](=O)[O-]` (centres undefined) the inhibition was -0.69%. `CC(C)C1CCN(C(=O)C2CCC(=O)N(C3CCCCCC3)C2)CC1` (centres undefined) gave an inhibition of 1.56%. Work on `N#CC1(Nc2ccc3c4c(cccc24)CC3)CCCCC1` yielded an inhibition of -0.16%. Work on `CCn1c(SCC(=O)NC2CC2)nnc1-c1ccccc1OC` yielded an inhibition of 1.22%. `O=[N+]([O-])c1ccc(C=NN=Cc2ccc([N+](=O)[O-])cc2)cc1` showed an inhibition of 0.89%. In the case of `COc1ccc(C(=O)OCC(=O)c2cc(C)n(CC3CCCO3)c2C)cc1[N+](=O)[O-]` (centres undefined), the inhibition is reported as 0.28%. `O[C@H]1C[C@H](c2ccc(Cl)cc2)N(Cc2cccs2)C[C@@H]1n1cc(C2CC2)nn1` gave an inhibition of 0.67%. In the case of `COc1ccc(C(=O)O/N=C(\N)c2ccccn2)cc1[N+](=O)[O-]`, the inhibition is reported as 4.71% (active). In the case of `COc1cc(-c2nnc(NC(=O)CS(=O)(=O)c3ccc(Cl)cc3)o2)cc(OC)c1OC`, the inhibition is reported as 0.2%. Work on `Cc1nn(CC(=O)N2CCCCC2)c(=O)c2nn(-c3ccccc3)c(C)c12` yielded an inhibition of 0.17%. Compound `Cn1c(CNc2nc(-c3ccccc3)cs2)nnc1SCC(=O)c1ccccc1` has an inhibition of -1.22%. `c1cnn(-c2cc(N3CCOCC3)ncn2)c1` was tested, and the inhibition was 0.28%. `CN1CCN(c2ccncc2S(=O)(=O)N2CCCC2)CC1` showed an inhibition of 0.96%. `Cc1ccc(NC(=O)CN2CCC(C(N)=O)CC2)cc1[N+](=O)[O-]` was tested, and the inhibition was 0.4%. `C[C@H]1CN([C@@H](C)CO)C(=O)CCCn2cc(nn2)CO[C@@H]1CN(C)S(=O)(=O)c1ccccc1C#N` was tested, and the inhibition was 0.36%. For `O=C(CSc1nc2ccccc2s1)Nc1ccc(C(=O)O)cc1`, the inhibition was 4.73% (active). `O=C(Nc1cccn(Cc2ccccc2Cl)c1=O)NC1CCCCC1` was tested, and the inhibition was -1.6%. With `C[C@H]1CN([C@@H](C)CO)C(=O)c2cc(-c3ccccc3F)cnc2O[C@H]1CN(C)C(=O)C1CCOCC1` the inhibition was 1.09%. In the case of `CCN(CC)C(=O)CSc1ncnc2c1cnn2-c1ccccc1`, the inhibition is reported as 0.89%. `Cc1cccc(OCCC(=O)Nc2ccccc2C(N)=O)c1` was tested, and the inhibition was -0.79%. With `O=C(Nc1ccccc1F)c1ccc2c(c1)OCO2` the inhibition was 4.59% (active). For `O=C(NCCc1ccco1)c1ccc(OCc2cn3ccccc3n2)cc1`, the inhibition was 0.65%. In the case of `O=C(Nc1ccc2ccccc2c1)/C(=C\c1ccc2c(c1)OCO2)NC(=O)c1ccco1`, the inhibition is reported as -1.35%.
